According to PubChem BioAssay (NCI):
The panel holds about 79,000 compounds, 15% with a hit somewhere; the sample as a whole holds those more often. Cut-off read from the data, not from the text of the source: active = growth inhibition above about 70%; inactive = the rest. Where a SMILES comes first, the peptide text is derived from it. The star is where a group is joined. Fmoc = O=C(OCC1c2ccccc2-c2ccccc21)*; OBn = c1ccc(CO*)cc1; tBu = CC(C)(C)*

Experiments:
[1] = NCI Yeast Anticancer Drug Screen. Data for the rad50 strain (AID 155);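 note: 0% = growth of vehicle-only cultures of the same strain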; settings: S. cerevisiae rad50 strain growth inhibition; at 50.0 µM; stronger effect = higher value
Outline: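 Yeast carrying a defined DNA repair defect were exposed to test compounds, and growth was compared with vehicle-treated controls to give percent inhibition.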

[2] = NCI Yeast Anticancer Drug Screen. Data for the mec2-1 strain (AID 157); settings: S. cerevisiae mec2-1 strain, at 50.0 µM, stronger effect = higher value
Outline: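 Yeast mec2-1 mutant treated with compound. Readout: growth inhibition vs vehicle controls.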

[3] = NCI Yeast Anticancer Drug Screen. Data for the sgs1 mgt1 strain (AID 161);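 note: 0% = growth of cultures given vehicle only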; settings: S. cerevisiae sgs1 mgt1 strain, at 50.0 µM, stronger effect = higher value
Outline: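 Genetically altered yeast, compound exposure, growth inhibition relative to vehicle.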

[4] = NCI Yeast Anticancer Drug Screen. Data for the cln2 rad14 strain (AID 165);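 note: 0% = growth equal to vehicle treated cultures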; settings: S. cerevisiae cln2 rad14 strain, at 50.0 µM, stronger effect = higher value
Outline: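 cln2 rad14 yeast strain; compound exposure; growth inhibition read vs vehicle controls.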

[5] = NCI Yeast Anticancer Drug Screen. Data for the bub3 strain (AID 167); settings: S. cerevisiae bub3 mutant strain, at 50.0 µM, stronger effect = higher value
Outline: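 Compounds were applied to a genetically altered yeast strain carrying a cell-cycle control defect. Growth inhibition was scored against vehicle-treated controls.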

[6] = NCI Yeast Anticancer Drug Screen. Data for the mlh1 rad18 strain (AID 175); settings: S. cerevisiae mlh1 rad18 strain growth inhibition; at 50.0 µM; stronger effect = higher value
Outline: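 Yeast w/ defined DNA-repair lesions; compound exposure; growth vs vehicle controls → % inhibition.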

Measured: growth inhibition

Cc1cc(Cl)c(Cl)cc1NC(=O)c1ccc(Cl)c(Cl)c1
inactive: [1] 5.15% | [2] 23.4% | [3] 9.9% | [4] -3.25% | [5] 45.1% | [6] 5.2%

C=CCCCOC(C)=O
inactive: [1] 5.1% | [2] -10.9% | [3] 12.5% | [4] 4% | [5] 11.9% | [6] 1.8%

CCOC(=O)CCC[n+]1cccc(C#N)c1
inactive: [1] 3.3% | [2] 1.4% | [3] 2% | [4] -3.35% | [5] -3.15% | [6] -1.35%

COC(=O)c1cc2ccc1OCC#CC#CCOc1ccc(cc1C(=O)OC)OCC#CC#CCO2
inactive: [1] -1.9% | [2] 5.5% | [3] 7.35% | [4] 5.75% | [5] -0.7% | [6] 19.2%

CCN(CC)C1CCC(C2c3cc4c(cc3OC(N3CCOCC3)C2C)OCO4)CC1 (stereo unspecified)
inactive: [1] -11.1% | [2] -18.4% | [3] -22.8% | [4] -63% | [5] 7.95% | [6] -22.4%

CC(OC(C)(C)C)C(NC(=O)OCC1c2ccccc2-c2ccccc21)C(=O)NC(Cc1ccccc1)C(=O)OCc1ccccc1 (stereo unspecified) (Fmoc-Thr(tBu)-Phe-OBn; configuration not given here)
inactive: [1] -32.2% | [2] -7.7% | [3] -4.5% | [4] -15.7% | [5] -18.6% | [6] 0.45%

COc1ccc(/C=C2\N=C(N3CCOCC3)NC2=O)cc1
inactive: [1] -4.15% | [2] 7.25% | [3] 10.4% | [4] -13.8% | [5] -3.4% | [6] -43.8%

CSc1n[n+]2c(s1)SCCC2
inactive: [1] -19.8% | [2] -27.2% | [3] 0.05% | [4] 5.45% | [5] -8.7% | [6] 0.05%

O=C1NC(c2ccco2)N2C(=O)NC(c3ccco3)N12 (stereo unspecified)
inactive: [1] 15.2% | [2] 21.5% | [3] 24.5% | [4] 12.6% | [5] 18.6% | [6] 16.7%

c1coc(C2OCCO2)c1
inactive: [1] -24.1% | [2] -31.6% | [3] -26.6% | [4] 6.75% | [5] -21.8% | [6] -3.1%

COc1ccc(C#CCC(OC2OC(CO)C(O)C(O)C2O)C(O)c2ccc(OC)c(OC)c2)cc1OC (stereo unspecified)
inactive: [1] -0.15% | [2] -7.55% | [3] -6.95% | [4] 12% | [5] -17.2% | [6] -15.9%

CCCCONC(N)=O
inactive: [1] -12.2% | [2] -11.1% | [3] -23.4% | [4] 7.75% | [5] -5.15% | [6] -5.95%

CSc1nc2c(c(=O)n(C)c(=O)n2C)n1C
inactive: [1] 30.4% | [2] -3.25% | [3] -10.7% | [4] 8.15% | [5] 9.15% | [6] 24.9%

CCc1cnccc1C
inactive: [1] 10.3% | [2] -14.9% | [3] -19.1% | [4] 6.25% | [5] 6.45% | [6] -9.75%

CCOC(=O)C1C2CC3C(CC21C)C3(C)C (stereo unspecified)
inactive: [1] -6.1% | [2] -6.65% | [3] -12.9% | [4] -2.5% | [5] -20.6% | [6] 1%

CCCC(=O)C1=C(O)C(CC2=C(O)C(C)(C)C(=O)C(C(=O)CCC)=C2O)=C(O)C(C)(C)C1=O
inactive: [1] 26.3% | [2] -12.4% | [3] -2.5% | [4] 1% | [5] -0.15% | [6] 1.3%

CC1(C)CCCC(OC(=O)c2ccc([N+](=O)[O-])cc2)C1 (stereo unspecified)
inactive: [1] 10.4% | [2] -17.5% | [3] -1.3% | [4] -2.05% | [5] 7.5% | [6] -10.6%

O=CC(O)C(O)C(O)C(O)C(=O)O.O=CC(O)C(O)C(O)C(O)C(=O)O.[NH-]C1CCCCC1[NH-].[Pt+2] (stereo unspecified)
inactive: [1] -7.65% | [2] -9.8% | [3] 8.2% | [4] 4.25% | [5] 6.35% | [6] -41%

O=C(O)CCCc1ccccc1[N+](=O)[O-]
inactive: [1] -16.7% | [2] -41.8% | [3] -6.4% | [4] -2.35% | [5] -18.9% | [6] -19.8%

CC1CC(C)(C)OC(c2ccc(Cl)cc2)O1 (stereo unspecified)
inactive: [1] 9.35% | [2] -5.85% | [3] -9.6% | [4] -52.5% | [5] -12.4% | [6] -9.1%

CCCCCCC(=O)/C=C/c1ccc(OCc2ccccc2)c(OCc2ccccc2)c1
inactive: [1] 33.9% | [2] -2.6% | [3] 18.5% | [4] 23.9% | [5] -2.15% | [6] 16.1%
